This passage reports outcome and AC50 results from PubChem BioAssay (EPA / NIEHS).

One may read the AC50 as the concentration giving half of the maximal activity seen.

Test [1] can be described thus: APR_HepG2_CellLoss_72hr: Apredica 72-hour HepG2 Assay for Cell Loss (AID 2282915). Conditions: high-content imaging. A digest of the protocol:
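HepG2 cells exposed 72 h to compound at 0.39–200 uM (10 concentrations, duplicate) in 0.5% DMSO. Fixed with 3.7% formaldehyde and Hoechst 33342-stained. Imaged at 20x; nuclear count gives cell number, fitted bidirectionally versus DMSO.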

A short description of test [2]: APR_HepG2_P-H2AX_72hr: Apredica 72-hour HepG2 Assay for H2AX Phosphorylation (AID 2282916).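 Further: phospho-histone H2A.x immunostain intensity per cell marking DNA damage.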 The settings on record: imaging, actives raise or lower the signal. The gist of the method: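 Phospho-H2A.x imaging endpoint in HepG2 after 72 hr compound exposure (0.39–200 uM, duplicate wells). Activity derived by bidirectional curve fitting with DMSO as baseline.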
Test [3] can be described thus: APR_HepG2_MitoMembPot_72hr: Apredica 72-hour HepG2 Assay for Mitochondrial Membrane Potential (AID 2282917). The settings on record: imaging, actives raise or lower the signal. A digest of the protocol: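 HepG2 cells dosed 72 hr with compound at 0.39–200 uM in duplicate, 0.5% v/v DMSO final. Mitochondria stained with 250 nM MitoTracker Red CMXRos for 30 min before formaldehyde fixation, imaged by high-content fluorescence; bidirectional fit versus DMSO.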

The nature of test [4]: APR_HepG2_MitoticArrest_72hr: Apredica 72-hour HepG2 Assay for Mitotic Arrest (AID 2282918). The settings on record: high-content imaging, actives raise or lower the signal. The gist of the method: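 HepG2 cells treated 72 h at 0.39–200 uM, 0.5% DMSO final; formaldehyde-fixed, stained with Hoechst 33342 and phospho-histone H3 antibody, imaged by high-content fluorescence; bidirectional fit versus DMSO.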

A short description of test [5]: APR_HepG2_MicrotubuleCSK_72hr: Apredica 72-hour HepG2 Assay for Microtubule CSK Stabilty (AID 2282919). The settings on record: HepG2 microtubule cytoskeleton, high-content imaging, actives raise or lower the signal. The gist of the method:
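HepG2, 72 hr cmpd exposure, 0.39–200 uM (10 pts, duplicate), 0.5% DMSO. 3.7% formaldehyde fix, 0.5% Triton perm, anti-alpha-tubulin/Cy5 plus Hoechst. HCS fluorescence intensity; bidirectional fit vs DMSO baseline; taxol as positive control.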

Test [6] in a line: APR_HepG2_P-H2AX_24hr: Apredica 24-hour HepG2 Assay for H2AX Phosphorylation (AID 2282920). The settings on record: high-content imaging, actives raise or lower the signal. The gist of the method: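 HepG2 cells dosed 24 h at 0.39–200 uM (10 points, duplicate, 0.5% DMSO final). Formaldehyde-fixed and permeabilized, then immunostained for phospho-H2A.x with Hoechst. Fluorescence quantified by high-content imaging, fitted bidirectionally versus DMSO.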

Test [7] is described as follows: APR_HepG2_StressKinase_72hr: Apredica 72-hour HepG2 Assay for Stress Kinase (AID 2282921). Conditions: HepG2 stress kinase (phospho-c-Jun) imaging, actives raise or lower the signal. The gist of the method: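 Stress kinase signal reflects nuclear phospho-c-Jun staining in fixed, permeabilized cells exposed 72 h to compound at 0.39–200 uM; DMSO-normalized, fitted for increases or decreases.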

Test [8] in a line: APR_HepG2_StressKinase_24hr: Apredica 24-hour HepG2 Assay for Stress Kinase (AID 2282922). The settings on record: HepG2 stress kinase (phospho-c-Jun) imaging, actives raise or lower the signal. The gist of the method: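 Read-out: phospho-c-Jun immunofluorescence (Cy3 secondary) quantified by high-content imaging at 20x, nuclei defined by Hoechst 33342. Human HepG2 liver cells dosed 24 hr, 0.39–200 uM, DMSO 0.5% v/v; gain or loss of signal fitted relative to DMSO.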

Test [9] in a line: APR_HepG2_p53Act_72hr: Apredica 72-hour HepG2 Assay for p53 Activation (AID 2282923).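 Further: average cellular p53 protein immunofluorescence intensity in HepG2 cells.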 Conditions: high-content imaging, actives raise or lower the signal. A digest of the protocol:
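Fixed-cell p53 staining (sheep primary, Cy5 secondary) measured by fluorescence imaging following 72 hr treatment at 0.39–200 uM in 0.5% DMSO; DMSO served as negative control and baseline.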

Test [10] in a line: APR_HepG2_MitoMass_72hr: Apredica 72-hour HepG2 Assay for Mitochondrial Mass (AID 2282924).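 Further: MitoTracker Red CMXRos stain intensity per cell imaged as mitochondrial mass.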 Conditions: high-content imaging, actives raise or lower the signal. The gist of the method:
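Read-out: MitoTracker Red fluorescence intensity from automated imaging (20x, six fields per well) in human HepG2 liver cells. Dosing ran 72 hr, 0.39–200 uM, 0.5% DMSO; bidirectional curve fitting versus DMSO baseline.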

Calls of active or inactive are those of the source. How the source made its calls: active means hit-call score of the fitted dose curve at least 0.9, where 1 is the maximum; inactive means score below 0.9.

Turning to `CCNc1cccc(C)c1`, the call in test [1], in test [2], in [3], in [4], in test [5] and in test [6] was inactive. Besides, the compound was called inactive in [7], in test [8], in test [9] and in test [10].

On to `CC(C)c1ccc(C(=O)N=C(N)N)cc1S(C)(=O)=O`, for which the result in [1], in test [2], in test [3], in test [4], in [5] and in test [6] was inactive. Also, the result in test [7], in test [8], in test [9] and in test [10] was inactive.

As for `CCOc1ccc2c(c1)C(C)=CC(C)(C)N2`, the AC50 is 103 µM (active) in [1]; 92.7 µM (active) in test [2]; 78.2 µM (active) in test [4]; 72.7 µM (active) in test [6]; 76.1 µM (active) in [9]. Moreover, the outcome in [3], in test [5], in [7], in test [8] and in [10] was inactive.

Regarding `COCCOCCOC`, the compound was classed as inactive in [1], in [2], in test [3], in test [4], in test [5] and in test [6]. For the same compound, the call in test [7], in test [8], in [9] and in [10] was inactive.

As to `Nc1ccccc1N`, the AC50 in [1] is 9.57 µM (active); in [2], 38.8 µM (active); in test [4], 14.2 µM (active); in [6] it was 45.8 µM (active); in test [7] it was 59.9 µM (active); in [9] it was 18.9 µM (active). Moreover, the AC50 in test [10] was 16.2 µM (active). In addition, the outcome in test [3], in test [5] and in test [8] was inactive.

For the compound `CC(CO)OC(C)CO` (stereo not given) (tested in a mixture with another compound), the result in [1], in test [2], in [3], in test [4], in [5] and in test [6] was inactive. Besides, the outcome in test [7], in test [8], in test [9] and in test [10] was inactive.

As for `Cc1ccc(C)c(C)c1`, the outcome in test [1], in [2], in [3], in [4], in test [5] and in test [6] was inactive. For the same compound, the compound was called inactive in [7], in test [8], in test [9] and in test [10].

Take `CC(=O)C(C)=CC1C(C)=CCCC1(C)C` (stereo not given): the outcome in [1], in test [2], in test [3], in test [4], in test [5] and in [6] was inactive. Further, the result in test [7], in test [8], in test [9] and in test [10] was inactive.

For the compound `Cc1ccc(Cl)cc1`, the outcome in test [1], in [2], in test [3], in [4], in test [5] and in [6] was inactive. In addition, the result in test [7], in test [8], in test [9] and in test [10] was inactive.

Regarding `Clc1cc(Cl)c(Cl)cc1Cl`, the result in test [1], in test [2], in test [3], in test [4], in [5] and in test [6] was inactive. Also, the outcome in test [7], in test [8], in test [9] and in test [10] was inactive.

Consider `O=[N+]([O-])C(CO)(CO)CO`, for which the AC50 is 107 µM (active) in test [1]; 118 µM (active) in test [2]; 105 µM (active) in test [4]; 112 µM (active) in [7]; 119 µM (active) in [9]. The outcome in test [3], in test [5], in test [6], in test [8] and in [10] was inactive.

In the case of `CC1=C(/C=C/C(C)=C/C=C/C(C)=C/CO)C(C)(C)CCC1`, the concentration at half-maximal activity (AC50) in test [1] is 96.6 µM (active); in [2] it was 19.4 µM (active); in [4], 92.8 µM (active); in test [6], 76.5 µM (active); in [8], 72.1 µM (active); in test [10], 112 µM (active). Further, the compound was classed as inactive in [3], in test [5], in [7] and in test [9].

Turning to `Cc1oc(-c2ccccc2)nc1CCOc1cccc2c1ccn2CCC(=O)O`, the call in test [1], in test [2], in test [3], in [4], in [5] and in [6] was inactive. Moreover, the outcome in test [7], in test [8], in test [9] and in test [10] was inactive.

As for `COc1cc(C=O)ccc1O`, the compound was called inactive in [1], in [2], in [3], in test [4], in test [5] and in [6]. Also, the call in test [7], in [8], in test [9] and in test [10] was inactive.

Regarding `CCCCOC(=O)CCCCCCCCC(=O)OCCCC`, the compound was classed as inactive in test [1], in test [2], in [3], in [4], in test [5] and in [6]. For the same compound, the outcome in test [7], in test [8], in test [9] and in test [10] was inactive.

Take `CCCCC(CC)COC(=O)CC(C(=O)OCC(CC)CCCC)S(=O)(=O)O` (stereo not given): the AC50 in [1] was 141 µM (active); in test [2] it was 108 µM (active); in test [3], 112 µM (active); in [4] it was 80.8 µM (active); in test [6], 102 µM (active); in test [9], 103 µM (active). Further, the compound was classed as inactive in test [5], in test [7], in test [8] and in test [10].

As for `O=C(O)Cc1ccccc1Nc1c(Cl)cccc1Cl`, the AC50 in test [1] was 107 µM (active). Also, the outcome in test [2], in test [3], in test [4], in test [5], in [6] and in [7] was inactive. Moreover, the outcome in test [8], in [9] and in [10] was inactive.

On to `O=c1[nH]cc(F)c(=O)[nH]1`, for which the AC50 in [1] was 2.45 µM (active). The compound was classed as inactive in [2], in [3], in [4], in test [5], in test [6] and in [7]. In addition, the result in test [8], in test [9] and in test [10] was inactive.

On to `CC(C)(C)c1cc(O)c(C(C)(C)C)cc1O`, for which the AC50 in [1] was 51.6 µM (active); in test [2] it was 36 µM (active); in test [3] it was 104 µM (active); in test [4], 11.8 µM (active); in [6] it was 79.4 µM (active); in test [8], 93.1 µM (active). Also, the AC50 in test [9] was 12.5 µM (active). Besides, the call in test [5], in test [7] and in [10] was inactive.

With `C1CCC(SSC2CCCCC2)CC1`, the AC50 in test [1] was 97.4 µM (active); in test [6] it was 113 µM (active); in test [7], 108 µM (active); in test [9], 148 µM (active). The call in test [2], in test [3], in [4], in test [5], in [8] and in test [10] was inactive.

`CCCCCCCC=O`: the call in test [1], in [2], in test [3], in [4], in [5] and in test [6] was inactive. The outcome in test [7], in test [8], in test [9] and in test [10] was inactive.
